Test results published in PubChem BioAssay (Tox21).
Results filed as inconclusive are left out. The source made the active and inactive calls. Unless noted, the call rests on the fitted dose curve.

Key:
[1] = Nuclear factor erythroid 2-related factor 2/antioxidant responsive element (Nrf2/ARE) small molecule agonists: qHTS cell viability counter screen in human keratinocytes (AID 1919968; active means well fitted cell-killing curve with a large enough effect in the repeat runs; further: nearly all actives have a fitted effect of over 55% in size)
In short: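 KeratinoSens HaCaT cells, 1,500/well, preincubated 5 h, then exposed to compounds in DMSO for 23 h at 37 C/5% CO2. Viability read as CellTiter-Fluor fluorescence after 1 h, in the same wells as the ARE-luciferase read.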

[2] = molecular target: Gonadotropin-releasing hormone receptor (Homo sapiens) (UniProt P30968); test: Human gonadotropin-releasing hormone receptor (GnRHR) small molecule agonists, calcium flux assay in GnRHR-HEK293 cells (AID 1920063); further: nearly all actives have a fitted effect of over 35% in size
Chain of Gonadotropin-releasing hormone receptor (Homo sapiens) (P30968 whole entry, looked up): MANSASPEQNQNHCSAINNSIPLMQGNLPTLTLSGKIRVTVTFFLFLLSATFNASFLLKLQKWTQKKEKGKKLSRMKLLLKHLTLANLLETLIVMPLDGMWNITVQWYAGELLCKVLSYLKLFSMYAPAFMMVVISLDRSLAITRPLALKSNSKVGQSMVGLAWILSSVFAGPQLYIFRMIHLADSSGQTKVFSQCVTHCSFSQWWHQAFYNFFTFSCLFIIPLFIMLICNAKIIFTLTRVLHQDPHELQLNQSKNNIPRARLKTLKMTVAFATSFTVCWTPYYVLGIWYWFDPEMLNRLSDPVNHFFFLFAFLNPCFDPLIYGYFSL
In short: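 HEK293 cells stably expressing human GnRHR were dye-loaded for 1 h at 37 C. Compound was added in agonist mode and fluorescence (Ex/Em 480/540) recorded kinetically for 3 min. Fifteen concentrations, triplicates.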

[3] = G protein-coupled receptor (GPCR) small molecule agonists, calcium flux assay: HEK293 wild type cell line counter screen (AID 1920065)
In short: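 Wild-type HEK293 cells plated 18 h, loaded with calcium dye 1 h at 37 C, then compounds added in agonist mode (ATP as positive control). Kinetic fluorescence Ex/Em 480/540 recorded 3 min at 1 sec intervals; 15 concentrations, triplicate.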

[4] = p53 small molecule agonists, cell-based qHTS assay with rat liver microsomes (AID 1963578)
In short: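 p53RE-bla cells, 4,000/well, pre-incubated 5 h, then given compounds plus rat liver microsomes (0.5 mg/mL final) and NADPH (0.5 mg/mL final). Incubation 16 h at 37 C; beta-lactamase reporter read by LiveBLAzer fluorescence after 2 h at room temperature.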

[5] = p53 small molecule agonists, cell-based qHTS assay with human liver microsomes: qHTS cell viability counter screen (AID 1963579); further: nearly all actives have a fitted effect of over 45% in size
In short: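 p53RE-bla cells, 4,000/well, dosed 5 hours after plating, with human liver microsomes (0.5 mg/mL final) plus NADPH (0.5 mg/mL final), 16 hours at 37 C. Viability read as CellTiter-Glo luminescence after 30 min at room temperature.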

[6] = p53 small molecule agonists, cell-based qHTS assay with rat liver microsomes: qHTS cell viability counter screen (AID 1963580); further: nearly all actives have a fitted effect of over 45% in size
In short: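 HCT-116 p53RE-bla, 4,000 cells/well, 5 h pre-incubation; cpd + rat liver microsomes 0.5 mg/mL + NADPH 0.5 mg/mL (final); 16 h, 37 C; CellTiter-Glo, 30 min RT; luminescence.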

[7] = p53 small molecule agonists, cell-based qHTS assay: qHTS cell viability counter screen (AID 1963581); further: nearly all actives have a fitted effect of over 45% in size
In short: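 p53RE-bla HCT-116 cells, compounds added 5 h after plating and incubated 16 h at 37 C. Cytotoxicity measured in the same wells as intracellular ATP by CellTiter-Glo luminescence after 30 min at room temperature.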

[8] = p53 small molecule agonists, cell-based qHTS assay (AID 1963582; active means well fitted activation curve with a large enough effect in the signal ratio in the repeat runs, not every such curve was filed as active; the % refers to the signal ratio)
In short: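 p53RE-bla reporter cells, compounds added in DMSO after 5 h plating, incubated 16 h at 37 C. Beta-lactamase read via 2 h room-temperature LiveBLAzer B/G FRET substrate, fluorescence intensity.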

[9] = molecular target: 5-hydroxytryptamine receptor 2A (Homo sapiens) (UniProt P28223); test: 5-hydroxytryptamine receptor 2A (HTR2A) small molecule antagonists, cell-based qHTS assay (AID 1963586); further: nearly all actives have a fitted effect of over 45% in size
Chain of 5-hydroxytryptamine receptor 2A (Homo sapiens) (P28223 whole entry, looked up): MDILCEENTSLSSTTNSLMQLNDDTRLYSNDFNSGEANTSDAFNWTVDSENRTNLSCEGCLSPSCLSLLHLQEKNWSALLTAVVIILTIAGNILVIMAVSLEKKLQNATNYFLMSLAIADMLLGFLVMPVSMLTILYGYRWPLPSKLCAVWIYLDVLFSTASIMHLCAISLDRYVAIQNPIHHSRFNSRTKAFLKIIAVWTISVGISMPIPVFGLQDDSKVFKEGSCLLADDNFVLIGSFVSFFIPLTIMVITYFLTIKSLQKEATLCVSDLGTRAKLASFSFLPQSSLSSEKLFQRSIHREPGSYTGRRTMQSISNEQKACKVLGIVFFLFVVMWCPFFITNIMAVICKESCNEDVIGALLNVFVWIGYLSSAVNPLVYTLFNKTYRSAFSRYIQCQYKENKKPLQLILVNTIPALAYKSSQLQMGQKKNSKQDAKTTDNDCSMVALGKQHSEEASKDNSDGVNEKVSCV
In short: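 Antagonist-mode intracellular calcium assay: DOI (4 nM) added after 5 min compound pre-incubation at room temperature to dye-loaded HTR2A-CHO cells. Fluorescence followed for 3 min, sampled every second.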

[10] = molecular target: 5-hydroxytryptamine receptor 2A (Homo sapiens) (UniProt P28223); test: 5-hydroxytryptamine receptor 2A (HTR2A) small molecule agonists, cell-based qHTS assay (AID 1963587); further: nearly all actives have a fitted effect of over 30% in size
In short: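 Kinetic calcium-flux fluorescence (2 min, 1 sec intervals) after compound addition in agonist mode. HTR2A-CHO cells were cultured 18 h, then dye-loaded 1 h at 37 C.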

[11] = molecular target: Muscarinic acetylcholine receptor M1 (Homo sapiens) (UniProt P11229); test: Cholinergic receptor muscarinic 1 (CHRM1) small molecule antagonists, cell-based qHTS assay (AID 1963588); further: nearly all actives have a fitted effect of over 40% in size
Chain of Muscarinic acetylcholine receptor M1 (Homo sapiens) (P11229 whole entry, looked up): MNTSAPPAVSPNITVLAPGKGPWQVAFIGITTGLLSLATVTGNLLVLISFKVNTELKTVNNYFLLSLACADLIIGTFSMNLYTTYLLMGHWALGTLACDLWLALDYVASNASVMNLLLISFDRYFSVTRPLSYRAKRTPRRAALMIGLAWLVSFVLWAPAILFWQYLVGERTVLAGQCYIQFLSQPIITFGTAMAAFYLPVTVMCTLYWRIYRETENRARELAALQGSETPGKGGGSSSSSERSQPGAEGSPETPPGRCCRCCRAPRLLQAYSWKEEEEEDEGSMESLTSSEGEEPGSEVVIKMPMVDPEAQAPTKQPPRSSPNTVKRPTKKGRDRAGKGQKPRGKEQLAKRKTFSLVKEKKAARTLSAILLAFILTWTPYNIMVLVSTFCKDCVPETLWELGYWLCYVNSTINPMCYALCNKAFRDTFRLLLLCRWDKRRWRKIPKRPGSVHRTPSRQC
In short: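 CHRM1-CHO calcium-flux assay, antagonist mode. Cells were seeded 18 h, dye-loaded 1 h at 37 C and given compound for 5 min at RT, then acetylcholine was added at 50nM. FDSS fluorescence was read 3 min; 15 concentrations, three runs.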

[12] = molecular target: Muscarinic acetylcholine receptor M1 (Homo sapiens) (UniProt P11229); test: Cholinergic receptor muscarinic 1 (CHRM1) small molecule agonists, cell-based qHTS assay (AID 1963589); further: nearly all actives have a fitted effect of over 35% in size
In short: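 CHO cells stably expressing human CHRM1 were loaded with calcium dye for 1 h at 37 C, then compound was added in agonist mode. Intracellular calcium fluorescence was followed kinetically at 1 s intervals. Fifteen concentrations were tested in three independent runs.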

[13] = cAMP Responsive Elements (CRE) small molecule agonists, cell-based qHTS assay (AID 1963590)
In short: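 CRE-bla HEK 293T cells, 2,000/well in DMEM with 10% dialyzed FBS and 25 mM HEPES, pre-incubated 18 h at 37 C, then exposed to compound 3 h at 37 C. Beta-lactamase reporter read with LiveBLAzer B/G FRET substrate after 2 h at room temperature.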

[14] = cAMP Responsive Elements (CRE) small molecule antagonists, cell-based qHTS assay (AID 1963591; active means well fitted inhibition curve with a large enough effect in the signal ratio in the repeat runs, not every such curve was filed as active; the % refers to the signal ratio)
In short: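 CRE-bla HEK293T cells plated 18 h, then given compound plus NKH477 at 0.25 uM final for 3 h at 37C. Beta-lactamase reporter read with LiveBLAzer B/G FRET substrate after 2 h at room temperature.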

[15] = molecular target: Beta-2 adrenergic receptor (Homo sapiens) (UniProt P07550); test: Adrenergic beta2 receptor (ADRB2) small molecule antagonists, cell-based qHTS assay (AID 1963592); further: series mostly up to about 92 µM; nearly all actives have a fitted effect of over 50% in size
Chain of Beta-2 adrenergic receptor (Homo sapiens) (P07550 whole entry, looked up): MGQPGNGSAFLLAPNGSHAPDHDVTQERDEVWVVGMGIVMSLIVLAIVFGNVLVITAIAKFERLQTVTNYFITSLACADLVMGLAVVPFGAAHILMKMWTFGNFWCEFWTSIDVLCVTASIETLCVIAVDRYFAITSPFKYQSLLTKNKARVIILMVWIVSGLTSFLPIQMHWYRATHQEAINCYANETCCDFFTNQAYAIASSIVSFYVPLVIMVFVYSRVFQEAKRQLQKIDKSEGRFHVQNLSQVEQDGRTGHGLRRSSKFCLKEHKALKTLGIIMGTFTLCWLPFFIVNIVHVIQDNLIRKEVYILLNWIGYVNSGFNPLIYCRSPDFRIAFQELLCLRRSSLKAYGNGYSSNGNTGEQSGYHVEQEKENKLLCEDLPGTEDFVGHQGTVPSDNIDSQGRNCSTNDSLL
In short: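 Cells (CHO, stable ADRB2 overexpression) incubated 18-20hr at 37C; compounds added from DMSO; agonist mix (1nM isoproterenol, 100uM IBMX, 25uM Ro-20-1724) added; 0.5hr RT; d2-cAMP and anti-cAMP-cryptate added; 1hr RT; 665/615 nm read.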

[16] = molecular target: Beta-2 adrenergic receptor (Homo sapiens) (UniProt P07550); test: Adrenergic beta2 receptor (ADRB2) small molecule agonists, cell-based qHTS assay (AID 1963593);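 further: CHO cells stably overexpressing human ADRB2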
In short: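 CHO cells stably over-expressing ADRB2 were plated overnight at 37C, then dosed with compounds plus a stimulation mix containing 100uM IBMX and 25uM Ro-20-1724 for 0.5hr at room temperature. cAMP was measured by HTRF competition, 1hr.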

[17] = molecular target: D(2) dopamine receptor (Homo sapiens) (UniProt P14416); test: Dopamine D2 receptor (DRD2) small molecule agonists, cell-based qHTS assay (AID 1963594); further: nearly all actives have a fitted effect of over 35% in size
Chain of D(2) dopamine receptor (Homo sapiens) (P14416 whole entry, looked up): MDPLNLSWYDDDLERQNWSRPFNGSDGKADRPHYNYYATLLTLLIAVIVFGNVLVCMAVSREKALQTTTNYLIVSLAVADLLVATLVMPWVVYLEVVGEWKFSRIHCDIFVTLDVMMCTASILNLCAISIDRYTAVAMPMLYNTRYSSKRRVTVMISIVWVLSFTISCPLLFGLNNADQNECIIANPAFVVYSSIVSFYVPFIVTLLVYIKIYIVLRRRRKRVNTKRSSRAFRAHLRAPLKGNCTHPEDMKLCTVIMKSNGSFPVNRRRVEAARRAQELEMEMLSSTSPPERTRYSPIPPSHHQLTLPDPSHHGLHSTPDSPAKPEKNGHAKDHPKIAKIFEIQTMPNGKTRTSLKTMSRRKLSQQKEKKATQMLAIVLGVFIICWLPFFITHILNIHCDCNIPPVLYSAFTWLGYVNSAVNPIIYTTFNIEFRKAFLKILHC
In short: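 cAMP accumulation in DRD2-HEK293 cells measured by HTRF after 1 h detection; compounds added 10 min before NKH477 (200nM […]) forskolin-analogue stimulation, 30 min at room temperature, with Ro20-1724 present at 0.1 mM final.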

[18] = molecular target: D(2) dopamine receptor (Homo sapiens) (UniProt P14416); test: Dopamine D2 receptor (DRD2) small molecule antagonists, cell-based qHTS assay (AID 1963595; active means well fitted inhibition curve with a large enough effect in the signal ratio in the repeat runs, with a control signal flat; the % refers to the signal ratio)
In short: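 Cells were plated and grown for 24 h at 37 °C. Ro20-1724 (0.1 mM final) went in first, then compound for 10 min. NKH477 (200 nM) with quinpirole (12 nM) followed for 30 min at RT, then HTRF detection reagents for 1 h.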

[19] = p53 small molecule agonists, cell-based qHTS assay with human liver microsomes (AID 1963577)
In short: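 p53RE-bla cells, 4,000/well, compound added after 5 h, with human liver microsomes 0.5 mg/mL and NADPH 0.5 mg/mL final; 16 h at 37 C, then LiveBLAzer 2 h RT, fluorescence.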

Measured: Potency

Cc1cccc(N=Nc2ccc(N(C)C)cc2)c1
not listed: [19]
inactive: all other assays above

O=[N+]([O-])/N=C1\NCCN1Cc1ccc(Cl)nc1
not listed: [4] | [8] | [11] | [19]
inactive: all other assays above

O=C(Cl)c1ccccc1
not listed: [4]
inactive: all other assays above

Oc1c(Br)cc(Br)cc1Br
not listed: [4] | [8] | [16] | [19]
inactive: all other assays above

O=C(O)C(F)(F)C(F)(F)C(F)(F)C(F)(F)C(F)(F)C(F)(F)C(F)(F)F
not listed: [7]
inactive: all other assays above

ClC(Cl)=C(Cl)C(Cl)=C(Cl)Cl
not listed: [4] | [8] | [19]
inactive: all other assays above

CC(C)(O)C(=O)Nc1ccc([N+](=O)[O-])c(C(F)(F)F)c1
not listed: [7] | [8] | [13] | [16]
inactive: all other assays above

O=S(=O)(O)OOS(=O)(=O)O
not listed: [4] | [8] | [10] | [12] | [19]
inactive: all other assays above
